Bioassay records as filed in PubChem.
Compounds with a hit are over-represented: about 2.6% of the library has one in this group of screens.
PABP polyA inh: PABP poly(A) RNA binding inhibitors, primary screen, biochemical, fluorescence polarization, uHTS; actives 1% (n = 290,000); Polyadenylate-binding protein 1 (Homo sapiens), P11940; calls only at 35 µM; AID 2014, 2009;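 further: calls also rest on retests at 20 µM and on dose response follow-up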
eIF4H inh: human eIF4H binding inhibitors, primary screen, translation initiation inhibitor project, biochemical, uHTS, fluorescence polarization; eIF4H fluorescence polarization binding assay; inhibition, % at 35 µM; actives 0.94% (n = 290,000);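 further: calls also rest on retests at 20 µM and on dose response follow-up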
PHOSPHO1 block: PubChem AID 1565; Phosphoethanolamine/phosphocholine phosphatase (Homo sapiens), Q8TCT1; recombinant PHOSPHO1, absorbance phosphatase assay; inhibition, % at 13.3 µM; actives 1.1% (n = 290,000); in the data active means inhibition above about 60%
PABP1 MLLE inh: inhibitors of PABP1 MLLE–PAM2 peptide binding, primary screen, biochemical, fluorescence polarization, FITC-PAM2, GST-MLLE; Polyadenylate-binding protein 1 (Homo sapiens), P11940; AID 588489, 2011; actives 0.36% (n = 360,000); inhibition, % at 20 µM; in the data active means inhibition above about 35%, passing the limit was not always enough;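 further: plate controls were DMSO wells with GST-MLLE for no effect and wells lacking GST-MLLE protein for full effect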
A3A deaminase: APOBEC3A ssDNA deaminase inhibitors, primary screen, selectivity assay for APOBEC3G inhibitor project, biochemical, FAM/TAMRA oligo cleavage fluorescence | recombinant A3A, FAM/TAMRA ssDNA deamination fluorescence | inhibition, % at 20 µM | actives 0.41% (n = 330,000) | DNA dC->dU-editing enzyme APOBEC-3A (Homo sapiens), P31941;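 active means at least 40% inhibition at 20 µM here, with at most 30% in a related deaminase screen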;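 further: plate controls were A3A with DMSO for no effect and wells lacking A3A enzyme for full effect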
A3G deaminase: APOBEC3G DNA deaminase inhibitors, primary screen, biochemical, fluorescence, single-stranded DNA substrate, uHTS. recombinant A3G, ssDNA deamination FAM/TAMRA fluorescence. inhibition, % at 20 µM. actives 0.28% (n = 330,000);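 active means inhibition of at least 40% at 20 µM, with no more than 30% in the related APOBEC3A deaminase screen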;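 further: plate controls were DMSO wells with A3G for no effect and wells lacking A3G enzyme for full effect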
Target sequence (Q9HC16 whole entry, looked up): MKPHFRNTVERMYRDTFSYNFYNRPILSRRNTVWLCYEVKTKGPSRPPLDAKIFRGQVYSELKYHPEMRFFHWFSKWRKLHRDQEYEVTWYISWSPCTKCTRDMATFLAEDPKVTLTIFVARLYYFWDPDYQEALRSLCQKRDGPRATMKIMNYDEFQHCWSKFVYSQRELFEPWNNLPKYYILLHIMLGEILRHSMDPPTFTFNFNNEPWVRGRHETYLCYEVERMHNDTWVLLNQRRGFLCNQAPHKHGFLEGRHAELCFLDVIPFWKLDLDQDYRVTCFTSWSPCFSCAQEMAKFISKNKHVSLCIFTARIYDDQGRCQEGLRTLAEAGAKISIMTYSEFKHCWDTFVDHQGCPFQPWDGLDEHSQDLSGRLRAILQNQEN
Starred values were filed as active, the others as inactive; i = inactive; . = no result shown; + = active, no number. Unless noted, how the calls were made is not given here.

SMILES	PABP polyA inh	eIF4H inh	PHOSPHO1 block	PABP1 MLLE inh	A3A deaminase	A3G deaminase
Cc1ccc(Sc2c([N+](=O)[O-])ncn2C)cc1	i	4	-12	21	-2	-6
CNC(=O)C(Sc1nc(C)nc2c1oc1ccccc12)C(C)=O (stereo not given)	i	0	88*	-16	-2	-2
O=C(Nc1ncc(Cl)cc1Cl)c1c(F)cccc1Cl	i	-1	8	10	-1	-2
COc1ccc(C(=O)COC(=O)c2cc(=O)[nH]c3ccccc23)c(OC)c1	.	.	.	-9	0	-7
Cc1ccc(S(=O)(=O)NCc2ccc3c(c2)cc(C)n3C)cc1	+	58*	-2	35	1	-1
CCOC(=O)C1(CCOc2ccccc2)CCN(Cc2cccc3nonc23)CC1	i	5	60*	22	0	-8
COc1ccc(C(=O)c2c(-c3cccc(C)c3)oc3ccc(N4CCOCC4)cc23)cn1	i	-17	-2	0	-7	-9
COc1ccc(Cl)cc1NC(=S)Nc1cccc(C)c1	i	4	29	22	4	-1
Cc1ccc(C=C2C(Cl)=C(Cl)C(Cl)=C2Cl)cc1	+	102*	-15	.	90	52
CCCCNC(=S)NNC(=O)c1csc(C)c1CC	i	-2	1	-43	1	-2
CCOc1cc(C(N)=O)cc(OCC)c1OCC	i	-9	11	-2	-2	-4
O=C(CCCN1C(=O)C2CC=CCC2C1=O)Nc1cccc(F)c1 (stereo not given)	i	-3	41	-12	-6	-8
CCCC(C(=O)Nc1ccc2c(C)cc(=O)oc2c1)c1ccccc1 (stereo not given)	i	-3	-6	2	6	4
Cc1noc(C)c1NC(=O)N(C)C[C@H]1Oc2c(NC(=O)Nc3ccc4c(c3)OCO4)cccc2C(=O)N([C@H](C)CO)C[C@@H]1C	.	.	.	-2	-5	-9
COc1ccc(N2Cc3cccc(C(=O)NC(C)CCc4ccco4)c3C2=O)cc1 (stereo not given)	+	88*	4	-19	50	44
CC(=O)N1CCC2(CC1)C/C(=N\NC(=S)Nc1ccccc1C)c1cc(O)ccc1O2	i	8.5*	1	36	0	0
O=C(Nc1ccc2nc(-c3ccco3)c(-c3ccco3)nc2c1)N1CCN(c2ccccn2)CC1	+	106*	98*	49*	43*	-5
CCc1ccc(NC(=O)c2noc3c2CCC3)cc1	i	83	-3	4	25	7
COc1ccc2nc(Cl)c(C3CC(c4ccco4)=NN3C(=O)CCC(=O)O)cc2c1 (stereo not given)	i	92*	6	-2	11	3
COC(=O)CCC(=O)OC1(C)C(=O)C=C2C=C(C3CC3)N(Cc3ccco3)C=C2C1=O (stereo not given)	+	88*	40	30	6	0
CCCc1cc(=O)oc2cc(OC(C)C(=O)NCC3CCC(C(=O)O)CC3)ccc12 (stereo not given)	i	7	34	3	-5	-4
CC(C)(C)c1ccc(C(=O)NCC(=O)OCC(=O)Nc2nc(-c3ccc(F)cc3)cs2)cc1	i	-2	62*	-3	5	-12
COc1ccc(N(CCN2C(=O)c3ccccc3C2=O)C(=O)c2cccc([N+](=O)[O-])c2)cc1	+	+	-11	-9	1	-1
O=C(CSc1nc(O)c(Cc2ccccc2)c(=O)[nH]1)Nc1ccccc1	i	1	6	43*	-4	-4
Nc1nc2ncc(C(=O)c3cc(Cl)cc(Cl)c3O)cc2s1	i	89*	25	-10	6	-2
C=CC[n+]1c(-c2ccc(C)cc2)csc1Nc1ccc(NC(C)=O)cc1	i	-9	15	-12	.	.
CN1CCN(c2ccc(S(=O)(=O)N3CCCCC3)cc2NC(=O)/C=C/c2ccc(OC(F)F)cc2)CC1	.	.	.	-94	29	-1
